# Experimental data as given in the supplement of paper PMC11417369.
# ± gives the standard deviation of the averaged measurements. Whole data set: some 25,000 sequences, median “ln(normalized median fluorescence intensity)” near 8.9, cut for the highest 2% near 10. The list comes from a sample in which the highest values are over-represented; it also holds similar and randomly drawn sequences.
# Test system: PfAP2-LT AP2 domain (GST-tagged)
# Assay: gcPBM binding intensity (ln(normalized median fluorescence intensity)); higher = stronger DNA binding
# In short: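 Binding intensity values are the highest Masliner-normalised natural-log median intensity among replicate spots of either probe orientation. The binding step lasted 1 h in 1× PBS with 1% milk, 0.2 mg/ml BSA, 0.5% salmon testes DNA and 0.03% Triton X-100, using GST-tagged P. falciparum DNA-binding domains expressed in E. coli on an Agilent 4 × 180k array of primer-extended double-stranded 36-bp intergenic genomic probes plus negative controls. Alexa488 anti-GST antibody and a 488 nm scan detected bound protein.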
row,Sequence,gcPBM binding intensity (ln)
1,TATTTTTTAAAAATGGGTACACATAAATAAATAAAT [XGTACX_site7643],8.58 ± 0.45
2,TTAATTTTTTTTTAAACACACATTTTTTTATTTAAG [CACACA_site2738],8.42 ± 0.54
3,AAATAATCATAAAATAAACACACATATATAAATATA [CACACA_site7981],8.89 ± 0.42
4,TACATATACATATACACACACACACCCAAATAAATA [CACACA_site1344],10.04 ± 0.05
5,TCATTCATATGTTACACACACACACCCACATAAAAA [CACACA_site3245],9.8 ± 0.23
6,AAACTTGTAAGAAACACACACACACGCATATAAATA [CACACA_site6518],9.98 ± 0.099
7,ATTATCTTATGTTATTTATTTGTCCCACATTTGTTA [TGCATGCA_negctrl_site402],8.91 ± 0.46
8,TTATCTCTACAAAGTGCACACACGTAAAAACATATA [CACACA_site3957],9.09 ± 0.35
9,GGTATACGCAAGTATACACACATATATATATATATA [CACACA_site3240],10.01 ± 0.042
10,AACACCCAAAAACACACACACATACATACATACATA [CACACA_site4411],9.8 ± 0.23
11,AAAAAAAAAAAAAACACACACACACCCATACCCATA [CACACA_site5577],10.215 ± 0.0071
12,AACACATACAGACACACACACAAAAAAAAAAAAAAA [CACACA_site6322],9.58 ± 0.78
13,AAAAAAAAAAAACATACACACAAATATATACATACA [CACACA_site4011],9.15 ± 0.33
14,TATATCTTAATATACACACACACATATATATATATA [CACACA_site4968],9.71 ± 0.014
15,ATACAAAAGGGGAATACACACACATATATATATATA [CACACA_site8694],10.12 ± 0.021
16,ACATTCTATATATACACACATACATAATAAAGAAAG [CACACA_site2771],9.05 ± 0.4
17,TAAAATAAAACAAACACACACACACGGACACAAAAA [CACACA_site7754],10.4 ± 0.34
18,AAATAATTCAAAAAAACACACAAATTACAAAATAAA [CACACA_site269],8.92 ± 0.55
19,TGTGTCAAGTTTAATAAACGCATATAATATATATGA [CACACA_negctrl_site607],8.59 ± 0.41
20,AGATAAAAAAAGTACACACACACATATATATATATA [CACACA_site3072],10.02 ± 0.014
21,TAAATAAATAAAAAAACACACATATATATATATATA [CACACA_site4029],9.6 ± 0.44
22,ATGAAAAAAAAAAAAAAAAAAAAAAAAAAAAAAATA [CACACA_negctrl_site1083],8.37 ± 0.55
23,CCATAAAAAGGATACACACACACACCGACATATATA [CACACA_site4653],10.2 ± 0.23
24,CATTTTGTAAGATATGCACACATGGATCATATTTTA [CACACA_site423],8.95 ± 0.34
25,ATATATATATATTCCACACACACACCCAAAAAAAAA [CACACA_site3649],9.745 ± 0.05
26,AAAAAAAAAAAAAACACACACACACCCAAATACATA [CACACA_site708],9.99 ± 0.24
27,TATTTATTAAAACACACACACACACCCACAAAATAA [CACACA_site241],10.04 ± 0.099
